# Bioassay records deposited in PubChem BioAssay by Small Molecule Screening Facility, UW Madison.
# Many of the other results were omitted from the sample, so hits are more common in it than they were.
# RMI FANCM FP – inhibitors of human RMI core complex binding to FANCM MM2; Fluorescence polarization, RMI core complex with F-MM2 peptide; stronger effect = lower value; FP signal (polarization) at 33 µM; 0.58% of 70,000 active; in the data active = FP signal below about 40
# A number is an active result; n = inactive; ! = not active in a repeat.
SMILES,RMI FANCM FP
CC(C)(C)C(=O)NCCn1ncc2c(N3CCN(c4ncccn4)CC3)ncnc21,n
N#Cc1ccc2nc(C(O)C(O)c3nc4ccc(C#N)cc4[nH]3)[nH]c2c1 (stereo not drawn),29
O=C(Cc1csc(Nc2cccc(Cl)c2)n1)N1CCN(C(=O)c2ccco2)CC1,n
C=CC1=C(C(=O)O)N2C(=O)[C@@H](NC(=O)C(=NO)c3csc(N)n3)[C@H]2SC1,34
CO/N=C(/C(=O)NC1C(=O)N2C(C(=O)O)=C(COC(C)=O)CSC12)c1csc(N)n1 (stereo not drawn),n
Cc1ccc(C2CC(c3cccs3)=NN2C(=O)CSc2cn(Cc3cc(C)ccc3C)c3ccccc23)cc1 (stereo not drawn),n
CCN1CCCc2cc(CCNC(=O)c3ccc(Br)o3)ccc21,n
CC1CC(C)CN(S(=O)(=O)c2cc3c4c(c2)CCC(=O)N4CCC3)C1 (stereo not drawn),n
CCN1CCCc2cc(CCNC(=O)c3ccc(OC(C)C)cc3)ccc21,20
CC(C)N(C)S(=O)(=O)c1ccc(C(=O)N(Cc2cccnc2)c2nc3c(Cl)cccc3s2)cc1,n
C=CCN1C(=O)C(C)(C)COc2cc(NC(=O)c3ccc4c(c3)OCO4)ccc21,n
COC(=O)c1ccccc1NS(=O)(=O)c1cc(S(=O)(=O)Nc2ccccc2C(=O)OC)c2cccc3c2c1NC3=O,30
CCOc1ccc(-c2noc(CSc3nc4ccsc4c(=O)n3C3CC3)n2)cc1,39
O=S(=O)(c1cccc(NC(=S)N2CCN(Cc3ccccc3)CC2)c1)C(F)F,n
O=S(=O)(c1ccc(N2CCN(c3ccccc3F)CC2)nn1)C1CCCCC1,n
Cc1ccc(S(=O)(=O)N2CCCC(C(=O)Nc3nnc(Cc4cccs4)o3)C2)cc1 (stereo not drawn),n
O=C(CCS(=O)(=O)c1ccc(Cl)cc1)Nc1nnc(-c2ccncc2)o1,n
COc1ccc(/C=C2\SC(=S)N(CCC(=O)Nc3cc(C)on3)C2=O)cc1OC,n
Cc1ccc(N)cc1N1CCCCC1=O,n
O=C(Cc1ccccc1)NCCOc1ccc2nnc(-c3ccccc3)n2n1,n
COc1ccc(-c2csc(NC(=O)c3cc(-c4ccccc4)nc4ccccc34)n2)c(OC)c1,n
O=C1CC2(CCCC2)C(=O)N1c1ccc(S(=O)(=O)NCc2ccccn2)cc1Cl,n
COC(=O)c1sc(-c2ccccc2)cc1NC(=O)c1ccccc1Cl,n
O=C(CN1CCN(Cc2nc(-c3ccco3)cs2)CC1)N1CCOCC1,n
O=C(/C=C/c1cccs1)Nc1nccs1,n
SMILES,RMI FANCM FP
CCOC(=O)c1ccc(N2CCOCC2)c(NS(=O)(=O)c2ccccc2[N+](=O)[O-])c1,n
Cc1ccc(C(C)C)cc2c(C)ccc1-2,n
COc1ccc([N+](=O)[O-])cc1NC(=O)c1ccc([N+](=O)[O-])s1,n
C=Cc1ccc(CSc2nccn3nc(-c4ccc(F)cc4)cc23)cc1,34
COc1cccc(C(=O)Nc2cc(-c3ccco3)nn2-c2nc(C)c(C)c(=O)[nH]2)c1OC,n
C=CCSc1nnc(-c2ccccc2NC(=O)c2ccc(S(C)(=O)=O)cc2)o1,n
CCOCC(=O)Nc1cc(-c2ccco2)nn1-c1nc(C)c(C)c(=O)[nH]1,n
Cc1ccc(N=C2C=C(Cl)C(=O)C(Cl)=C2)cc1,n
Cc1ccc(Cl)cc1S(=O)(=O)Nc1ccc2c(c1)CCC(=O)N2CC(C)C,n
NC(=O)c1ccc(NC(=O)Cn2nc(-c3ccc(F)cc3)c3sc(N4CCCC4)nc3c2=O)cc1,n
CC1(C)S[C@@H]2[C@H](NC(=O)Cc3ccccc3)C(=O)N2[C@H]1C(=O)O,n
N#C/C(=C\c1ccc(Cl)c(Cl)c1)c1nc2ccccc2c(=O)[nH]1,n
Cn1c(/C=C(\C#N)c2nc3ccccc3s2)ccc1-c1cccc(Cl)c1,15
CCC(C(=O)Nc1cc(-c2ccco2)nn1-c1nc(C)c(C)c(=O)[nH]1)c1ccccc1 (stereo not drawn),31
CC1(C)SC2C(NC(=O)C(N)c3ccccc3)C(=O)N2C1C(=O)O (stereo not drawn),n
Cc1cccc(NC(=O)NCCS(=O)(=O)c2c(C)n(Cc3ccc(F)cc3)c3ccccc23)c1,n
O=C1NCCN1CCNS(=O)(=O)c1cccc2nonc12,n
CCOc1ccc2nc(NC(=O)Cc3ccc(S(=O)(=O)C(C)C)cc3)sc2c1,n
CCn1ncc(/C=C/C(=O)c2ccc(I)cc2)c1C,n
NC(=O)C1CCN(CC(O)COc2ccc(-c3csnn3)cc2)CC1 (stereo not drawn),n
Nc1c(S(=O)(=O)c2cccs2)c2nc3ccccc3nc2n1Cc1ccco1,12
N#Cc1c(SCC(=O)c2ccc(O)c(O)c2)nc2c(c1-c1ccc(OCc3ccccc3)cc1)CCCC2,24
CCOc1ccc(-c2cc(=O)n(CC(=O)N3CCC(Cc4ccccc4)CC3)cn2)cc1,n
Cc1ccc(N=C2CSC(=O)N2)cc1,n
CCOC(=O)c1ccc(N2CCOCC2)c(N=Cc2cc(Cl)cc(Cl)c2O)c1,15
SMILES,RMI FANCM FP
CC(=O)Nc1nnc(-c2ccc3c(c2)OCO3)o1,n
CCc1cc(Cl)c(OC)c(C(=O)NC[C@@H]2CCCN2CC)c1O,n
Cc1cccc(C(=O)N2CCCC(c3nnc(-c4ccc5c(c4)OCO5)o3)C2)c1 (stereo not drawn),n
CCOC(=O)/C(C#N)=C/c1ccc(-c2cccs2)s1,n
Cc1ccccc1-c1noc(CSc2nc3ccsc3c(=O)[nH]2)n1,n
O=C(COc1cccc(C(F)(F)F)c1)NCCn1ncccc1=O,n
O=C(CCn1c(=O)oc2ccccc21)Nc1ccccc1F,n
Cn1c(-c2c(N)n(Cc3ccco3)c3nc4ccccc4nc23)nc2ccccc21,n
COC(=O)c1ccc(NC(=O)CSc2ccc(NC(=O)c3cccs3)nn2)cc1,n
Nc1c(C(=O)N2CCOCC2)sc(=S)n1-c1ccccc1F,n
Cc1ccc(-c2ccc(/C=C(\C#N)c3nc4ccccc4s3)o2)c([N+](=O)[O-])c1,n
COC(=O)c1sc(-c2ccccc2)cc1NC(=O)c1ccccc1I,n
CN(C)c1ccc(-c2nc3ccccc3c(=O)[nH]2)c(Cl)c1,n
O=C(NCCS(=O)(=O)N1CCc2ccccc2C1)c1ccccc1S(=O)(=O)C(F)F,n
Oc1c(Cl)cc(Cl)cc1C=Nc1ccc2n[nH]nc2c1,25
CC1(C)S[C@@H]2[C@H](NC(=O)COc3ccccc3)C(=O)N2[C@H]1C(=O)O,32
Cc1oc(-c2ccc(Cl)cc2[N+](=O)[O-])cc1C(=O)Nc1ccc(S(N)(=O)=O)cc1,13
CN(C)c1ccc(C(=O)N/N=C\c2cc(Cl)cc(Cl)c2O)cc1,n
CNC(=O)CSc1nc(-c2ccccc2)c(N)s1,n
O=c1c2sc3ccccc3c2[nH]c(=S)n1CC1CCCO1 (stereo not drawn),n
O=C(NC(c1ccccc1)c1ccccc1)N1CCC(c2nnc(C3CC3)o2)CC1,n
CCN(CC)c1ccc(C=Nc2sc3c(c2C#N)CCCC3)c(O)c1,18
O=c1[nH]c(CSc2nc3ccccc3o2)nc2ccccc12,n
Cc1c(C)c(C)c(C(=O)CCc2cccc(N=Cc3cc(Cl)cc(Cl)c3O)c2)c(C)c1C,n
Fc1ccc(-c2cc3c(SCc4cccc(C(F)(F)F)c4)nccn3n2)cc1,n
SMILES,RMI FANCM FP
COC(=O)C1CSCC/C1=N/Nc1ccc(Cl)cc1Cl (stereo not drawn),n
Cc1ccc2[nH]c3c(=O)n(CCC(=O)N4CCN(c5ccccc5F)CC4)cnc3c2c1,n
CC(=O)c1ccc(Cl)c(N=Cc2cc(Cl)cc(Cl)c2O)c1,34
COc1cccc2c1c(NC(=O)Nc1ccc(OCc3ccccc3)cc1)nn2C,n
O=[N+]([O-])c1ccc(-c2nn(-c3ccccc3)cc2/C=N/n2c(-c3cccs3)n[nH]c2=S)cc1,12
Cc1cc([N+](=O)[O-])ccc1NC(=O)C(=O)NC(C)(C)CO,n
Oc1c(C=C2N=c3ccccc3=N2)sc(=S)n1-c1ccccc1F,23
